Data: PubChem BioAssay (NCATS)
Results filed as inconclusive are left out. Activity calls are given as the source filed them. Calls follow the shape of the dose curve; as a rule, active = well fitted inhibition curve with a large enough effect; inconclusive = small, poorly fitted or top-dose-only effect; inactive = flat fitted curve, though single readings scatter.

Columns and labels:
Assay in all cases: qHTS profiling for inhibitors of Plasmodium falciparum proliferation (AID 504749); also: nearly all actives have a fitted effect of over 60% in size
Details in all cases: P. falciparum in erythrocytes, SYBR Green DNA, 72 h; series mostly up to 28.7 µM
[1] = system: CP266
How it was run: (§1)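 SYBR Green fluorescence (ex 485 nm, em 535 nm) reports parasite DNA after 72 h compound exposure of infected red cells at 0.3% parasitemia, 2.5% hematocrit; signal normalized to 0.29 uM artemisinin and vehicle wells.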

[2] = system: CP268
How it was run: as §1

[3] = system: CP269
How it was run: as §1

[4] = system: CP286
How it was run: as §1

[5] = system: CP291
How it was run: as §1

[6] = system: CP297
How it was run: as §1

[7] = system: CP305
How it was run: as §1

[8] = system: CP315
How it was run: as §1

[9] = system: CP325
How it was run: as §1

[10] = system: CP329
How it was run: as §1

Measured: Potency

CC(=O)Nc1ccc(OC(=O)c2ccccc2O)cc1
inactive: all assays above

CC(=O)Oc1cccc(C(=O)O)c1OC(C)=O
inactive: all assays above

OCl
inactive: all assays above

N[C@H](CC(=O)O)C(=O)O
inactive: all assays above

CC/C=C\C/C=C\C/C=C\CCCCCCCC(=O)O
inactive: all assays above

CC12CCC(C[N+](C)(CCC[N+](C)(C)C)C1)C2(C)C (stereo not given)
inactive: all assays above

NC(=O)CC[C@@H]1NC(=O)[C@H](Cc2ccccc2)NC(=O)[C@H](Cc2ccc(O)cc2)NC(=O)[C@@H](N)CSSC[C@@H](C(=O)N2CCC[C@H]2C(=O)N[C@@H](CCCN=C(N)N)C(=O)NCC(N)=O)NC(=O)[C@H](CC(N)=O)NC1=O
inactive: all assays above

CNC(=O)OCc1cccc(COC(=O)NC)n1
inactive: all assays above

C[C@H](O)CN(C)C
inactive: all assays above

[O-][N+](=Nc1ccccc1)c1ccccc1
inactive: all assays above

CCOC(=S)SSC(=S)OCC
inactive: all assays above

C=CCOc1ccc(CC(=O)O)cc1Cl
inactive: all assays above

CCN(CC)C(=S)S
inactive: all assays above

O=C(O)CCC/C=C\C[C@@H]1[C@@H](/C=C/[C@@H](O)COc2cccc(Cl)c2)[C@H](O)C[C@@H]1O
inactive: all assays above

c1ccc(-n2cnnn2)cc1
inactive: all assays above

CCSc1ccc2c(c1)N(CCCN1CCN(C)CC1)c1ccccc1S2
inactive: all assays above

COc1cc(S(C)=O)ccc1-c1nc2ncccc2[nH]1 (stereo not given)
inactive: all assays above

c1ccc2c(c1)OCC(CN1CCCCC1)O2 (stereo not given)
inactive: all assays above

COc1ccc(/C=C/C(=O)O)cc1
inactive: all assays above

CC1CC(O)CC(C)(C)C1 (stereo not given)
inactive: all assays above

OCC(O)CO
inactive: all assays above

CCOC(=O)[C@@H](N)CS
inactive: all assays above

O=C1c2ccccc2C(=O)C1c1ccc(F)cc1
inactive: all assays above

O=P(O)(O)OP(=O)(O)OP(=O)(O)O
inactive: all assays above

CN(C)CCOc1ccc(/C(=C(/CCCl)c2ccccc2)c2ccccc2)cc1
inactive: all assays above

O=C(O)c1ccc(NC(=O)[C@H](Cc2ccc(O)cc2)NC(=O)c2ccccc2)cc1
inactive: all assays above

CN(CCO)CC(O)Cn1cnc2c1c(=O)n(C)c(=O)n2C (stereo not given) (tested in a mixture with another compound)
inactive: all assays above

O=C(OCc1ccccc1)c1ccc(O)cc1
inactive: all assays above

FCOC(C(F)(F)F)C(F)(F)F
inactive: all assays above

O=C1c2ccccc2C(=O)C1c1ccc(Cl)cc1
inactive: all assays above

CCCCCCCCCCCC(=O)OCC(O)CO (stereo not given)
inactive: all assays above

CC1C(=O)CC2C3(C)CCC2(C(C)C(=O)O)C(=O)C13 (stereo not given)
inactive: all assays above

CC1=CCC2CC1C2(C)C (stereo not given)
inactive: all assays above

CCCCCCCCCCCCCCCCCCCCCC(=O)Nc1ccn([C@@H]2O[C@H](CO)[C@@H](O)[C@@H]2O)c(=O)n1
inactive: all assays above

Cc1ncc(COP(=O)(O)O)c(CN)c1O
inactive: all assays above

C[C@H](CCCC(C)(C)O)[C@H]1CC[C@H]2[C@@H]3CC=C4C[C@@H](O)CC[C@]4(C)[C@H]3CC[C@]12C
inactive: all assays above

COc1cc2c(cc1OC)[C@@H](Cc1cc(OC)c(OC)c(OC)c1)[N+](C)(CCCOC(=O)CC/C=C/CCC(=O)OCCC[N+]1(C)CCc3cc(OC)c(OC)cc3[C@H]1Cc1cc(OC)c(OC)c(OC)c1)CC2 (stereo not given in full)
inactive: all assays above

NC(=S)NS(=O)(=O)c1ccc(N)cc1
inactive: all assays above

O=C1c2ccccc2C(=O)c2c1ccc(O)c2O
inactive: all assays above

CC(C)CCCCCCc1ccc(O)cc1
inactive: all assays above

O=[n+]1ccn([O-])c2ccccc21
inactive: all assays above

CCCc1nc(C(C)(C)O)c(C(=O)OCc2oc(=O)oc2C)n1Cc1ccc(-c2ccccc2-c2nn[nH]n2)cc1
inactive: all assays above

COC1=C(OC)C(=O)C(C/C=C(\C)CC/C=C(\C)CC/C=C(\C)CC/C=C(\C)CC/C=C(\C)CC/C=C(\C)CC/C=C(\C)CC/C=C(\C)CC/C=C(\C)CCC=C(C)C)=C(C)C1=O
inactive: all assays above

CC1CC(OC(=O)C(O)c2ccccc2)CC(C)(C)C1 (stereo not given)
inactive: all assays above

S=C1SCN(Cc2ccccc2)CN1Cc1ccccc1
inactive: all assays above

CN1CCC(OC(=O)C(Oc2ccc(Cl)cc2)Oc2ccc(Cl)cc2)CC1
inactive: all assays above

COc1ccc(/C=N/NC(=O)c2ccncc2)c(C(=O)O)c1OC
inactive: all assays above

CC(=O)N[C@@H]1C(O[C@H]2O[C@H](C(=O)O)C(O)[C@H](O)[C@H]2O)[C@H](O)[C@@H](CO)O[C@H]1O[C@@H]1C(C(=O)O)O[C@@H](O[C@H]2[C@H](O)[C@@H](CO)OC(O)[C@@H]2NC(C)=O)[C@H](O)[C@H]1O (stereo not given in full)
inactive: all assays above

OC1OC[C@@H](O)[C@H](O)[C@@H]1O (stereo not given in full)
inactive: all assays above

Cc1ncc(C[n+]2csc(CCO)c2C)c(N)n1
inactive: all assays above

CC(C)Cc1ccc([C@@H](C)C(=O)NS(C)(=O)=O)cc1
inactive: all assays above

C[C@@](Cc1ccc(O)c(O)c1)(NN)C(=O)O
inactive: all assays above

O=C(O)C1=C(CSc2nnnn2CS(=O)(=O)O)CS[C@@H]2[C@H](NC(=O)[C@H](O)c3ccccc3)C(=O)N12
inactive: all assays above

NC(=O)[C@H]1O[C@@H](O)[C@H](O)[C@@H](O)[C@@H]1O
inactive: all assays above

FC(F)(F)C(F)(F)C(F)(F)C(F)(F)C(F)(F)C(F)(F)F
inactive: all assays above

Cc1ccc(C(C)(C)c2ccc(C)cc2)cc1
inactive: all assays above

NC(N)=O
inactive: all assays above

CCCCC(CC)CCC(CC(C)C)OS(=O)(=O)O (stereo not given)
inactive: all assays above

C=CC(=O)O
inactive: all assays above

CC1(O)CCC(C(C)(C)O)CC1 (stereo not given)
inactive: all assays above

COC(=O)C(CN)c1c[nH]c2ccc(OC)cc12 (stereo not given)
inactive: all assays above

CN1C(=O)C[C@@H](C(=O)N[C@@H](Cc2cnc[nH]2)C(=O)N2CCC[C@H]2C(N)=O)NC1=O
inactive: all assays above

FC(F)(F)C(F)(F)C(F)(F)C(F)(F)C(F)(F)F
inactive: all assays above

CCCCC(CC)COS(=O)(=O)O (stereo not given)
inactive: all assays above

Nc1nc(=O)n([C@@H]2CS[C@H](CO)O2)cc1F
inactive: all assays above

CC(=O)NCCCS(=O)(=O)O
inactive: all assays above

O=C(O)[C@H]1CN(C/C=C/P(=O)(O)O)CCN1
inactive: all assays above

CCN(CC)CCOC(=O)c1cccnc1
inactive: all assays above

Cc1cc(-c2ccc(N=Nc3ccc4c(S(=O)(=O)O)cc(S(=O)(=O)O)c(N)c4c3O)c(C)c2)ccc1N=Nc1ccc2c(S(=O)(=O)O)cc(S(=O)(=O)O)c(N)c2c1O
inactive: all assays above

O=P(O)(O)O
inactive: all assays above

CCN(CC)C(=O)c1cccnc1
inactive: all assays above

Cc1cc(=O)c(C(=O)N[C@@H](C(=O)N[C@@H]2C(=O)N3C(C(=O)O)=C(CSc4nnnn4C)CS[C@H]23)c2ccc(O)cc2)c[nH]1
inactive: all assays above

CCc1ncnc2cc(OC)c(OC)cc12
inactive: all assays above

CC12CCC(C1)C(C)(C)C2=O (stereo not given)
inactive: all assays above

CC(C)[C@H](N)C(=O)OCC(CO)OCn1cnc2c(=O)[nH]c(N)nc21 (stereo not given in full)
inactive: all assays above

Nc1nccs1
inactive: all assays above

COc1ccc(C(=O)c2ccc(C)cc2)c(O)c1
inactive: all assays above
